From PubChem BioAssay (EPA / NIEHS)
Inconclusive results are not listed. Activity calls are given as the source filed them. How the source made its calls, unless noted: active means hit-call score of the fitted dose curve at least 0.9, where 1 is the maximum; inactive means score below 0.9.

Columns and labels:
[1] = read-out: succinate dehydrogenase complex iron sulfur subunit B (SDHB), SDHB (gene 6390); assay: LTEA_HepaRG_SDHB: Life Technologies and Expression Analysis (LTEA) Assay for succinate dehydrogenase complex iron sulfur subunit B (SDHB) using HepaRG (AID 2283528); conditions: mRNA level, 48 h; actives raise or lower the signal
Procedure, shortened: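 HepaRG, 48 h exposure, 8-pt half-log series from 100 uM in 0.5% DMSO, duplicates. Readout: SDHB mRNA by Fluidigm qRT-PCR vs housekeeping genes; bidirectional fit relative to DMSO.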

[2] = read-out: Signal transducer and activator of transcription 3 (Homo sapiens) (UniProt P40763); assay: LTEA_HepaRG_STAT3: Life Technologies and Expression Analysis (LTEA) Assay for Signal transducer and activator of transcription (STAT3) using HepaRG (AID 2283529); conditions: mRNA level, 48 h; actives raise or lower the signal
Procedure, shortened: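 HepaRG, 48 h exposure, 8-pt half-log series (top 100 uM), 0.5% DMSO vehicle, duplicates. Readout: STAT3 transcript by Fluidigm qRT-PCR, housekeeping-normalized; bidirectional fit vs DMSO baseline.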

[3] = read-out: solute carrier (SLCO1B1), SLCO1B1 (gene 10599); assay: LTEA_HepaRG_SLCO1B1: Life Technologies and Expression Analysis (LTEA) Assay for solute carrier (SLCO1B1) using HepaRG (AID 2283530); conditions: mRNA level, 48 h; actives raise or lower the signal
Procedure, shortened: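 Gain or loss of SLCO1B1 mRNA is fitted against the 0.5% DMSO vehicle in human HepaRG liver cells treated 48 h at up to 100 uM in half-log steps. Expression comes from qRT-PCR normalized to endogenous controls.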

[4] = read-out: sulfotransferase 2A1 (SULT2A1), SULT2A1 (gene 6822); assay: LTEA_HepaRG_SULT2A1: Life Technologies and Expression Analysis (LTEA) Assay for sulfotransferase 2A1 (SULT2A1) using HepaRG (AID 2283531); conditions: mRNA level, 48 h; actives raise or lower the signal
Procedure, shortened: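 Cells were plated and cultured 48 h, switched to serum-free induction medium, then dosed in duplicate for 48 h (8 concentrations, max 100 uM). RNA was isolated and SULT2A1 expression measured by qRT-PCR; gain or loss of signal fitted relative to DMSO.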

[5] = read-out: Transforming Growth Factor (TGFA), TGFA (gene 7039); assay: LTEA_HepaRG_TGFA: Life Technologies and Expression Analysis (LTEA) Assay for Transforming Growth Factor (TGFA) using HepaRG (AID 2283532); conditions: mRNA level, 48 h; actives raise or lower the signal
Procedure, shortened: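 qRT-PCR read-out of TGFA transcript, normalized to three housekeeping genes, fitted bidirectionally against 0.5% DMSO baseline. Human HepaRG cultures received chemicals for 48 h at eight half-log concentrations, top 100 uM.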

[6] = read-out: Transforming Growth Factor (TGFB1), TGFB1 (gene 7040); assay: LTEA_HepaRG_TGFB1: Life Technologies and Expression Analysis (LTEA) Assay for Transforming Growth Factor (TGFB1) Transporter using HepaRG (AID 2283533); conditions: mRNA level, 48 h; actives raise or lower the signal
Procedure, shortened: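 Expression change of TGFB1 in human HepaRG cells is measured after a 48 h chemical exposure, up to 100 uM in 0.5% DMSO vehicle. Curves are fitted in both directions relative to the DMSO baseline.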

TIMP1, TIMP1 (gene 7076) = assay: LTEA_HepaRG_TIMP1: Life Technologies and Expression Analysis (LTEA) Assay for TIMP1 using HepaRG (AID 2283534); conditions: mRNA level, 48 h; actives raise or lower the signal
Procedure, shortened: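 We dosed human liver HepaRG cultures for 48 hours with up to 100 uM test chemical and measured TIMP1 expression by qRT-PCR. Activity in either direction is fitted relative to the 0.5% DMSO vehicle.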

[7] = read-out: Tumor necrosis factor receptor 1 (TNFRSF1A), TNFRSF1A (gene 7132); assay: LTEA_HepaRG_TNFRSF1A: Life Technologies and Expression Analysis (LTEA) Assay for Tumor necrosis factor receptor 1 (TNFRSF1A) using HepaRG (AID 2283535); conditions: mRNA level, 48 h; actives raise or lower the signal
Procedure, shortened: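 Expression of TNFRSF1A in human HepaRG liver cells was measured by qRT-PCR 48 h after chemical dosing (maximum 100 uM). Bidirectional curve fitting used 0.5% DMSO as baseline.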

[8] = read-out: Thyroid Hormone Responsive (THRSP), THRSP (gene 7069); assay: LTEA_HepaRG_THRSP: Life Technologies and Expression Analysis (LTEA) Assay for Thyroid Hormone Responsive (THRSP) using HepaRG (AID 2283536); conditions: mRNA level, 48 h; actives raise or lower the signal
Procedure, shortened: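 qRT-PCR read-out (Fluidigm TaqMan), housekeeping-normalized (ACTB/GAPDH/POLR2A). HepaRG, 48 h chemical exposure, 8-pt half-log series from 100 uM in 0.5% DMSO, duplicates. Bidirectional curve fit vs 0.5% DMSO baseline.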

[9] = read-out: Cellular tumor antigen p53 (Homo sapiens) (UniProt P04637); assay: LTEA_HepaRG_TP53: Life Technologies and Expression Analysis (LTEA) Assay for Tumor Protein P53 (TP53) using HepaRG (AID 2283537); conditions: mRNA level, 48 h; actives raise or lower the signal
Procedure, shortened: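 HepaRG, 48 h exposure, top 100 uM, half-log 8-point, 0.5% DMSO vehicle, duplicates. Read: TP53 mRNA by TaqMan qRT-PCR, normalised to ACTB/GAPDH/POLR2A; bidirectional fit vs DMSO.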

[10] = read-out: UDP glucuronosyltransferase (UGT1A1), UGT1A1 (gene 54658); assay: LTEA_HepaRG_UGT1A1: Life Technologies and Expression Analysis (LTEA) Assay for UDP glucuronosyltransferase (UGT1A1) using HepaRG (AID 2283538); conditions: mRNA level, 48 h; actives raise or lower the signal
Procedure, shortened: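 mRNA induction or loss of UGT1A1, by TaqMan qRT-PCR, in duplicate HepaRG wells after 48 h exposure to half-log dilutions topping at 100 uM; DMSO (0.5%) served as baseline.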

[11] = LTEA_HepaRG_LDH_cytotoxicity: Cytotoxicity Assessment in the Life Technologies and Expression Analysis (LTEA) Assay (AID 2283563; active means hit-call score of the fitted dose curve at least 0.9, where 1 is the maximum;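 on AC50: LDH activity released into spent culture medium as a marker of cell death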)
Procedure, shortened: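 Human HepaRG hepatic cells are treated with test chemicals for 48 h at up to 100 uM in 0.5% DMSO. Cytotoxicity is scored from medium LDH against the vehicle control.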

[12] = TOX21_p53_BLA_p2_viability: Viability Assessment in the Tox21 HCT-116 p53 Agonism Beta-lactamase Assay, Phase 2 (AID 2283591; active means hit-call score of the fitted dose curve at least 0.9, where 1 is the maximum;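 further: compound exposure lasted 16 h at 37 °C; actives lower the ATP signal meaning cytotoxicity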)
Procedure, shortened: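 HCT116 p53-bla cells, 4000/well, dosed after 5 h plating (217-fold dilution of DMSO stocks) and incubated 16 h at 37C. Viability taken as cellular ATP by CellTiter-Glo luminescence after 30 min RT; signal loss marks cytotoxicity.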

[13] = target: Cellular tumor antigen p53 (Homo sapiens) (UniProt P04637); assay: TOX21_p53_BLA_p2_ratio: Tox21 HCT-116 p53 Agonism Beta-lactamase Assay, Ratio, Phase 2 (AID 2283592; active means hit-call score of the fitted dose curve at least 0.9, where 1 is the maximum)
Sequence of Cellular tumor antigen p53 (Homo sapiens) (P04637 whole entry, looked up): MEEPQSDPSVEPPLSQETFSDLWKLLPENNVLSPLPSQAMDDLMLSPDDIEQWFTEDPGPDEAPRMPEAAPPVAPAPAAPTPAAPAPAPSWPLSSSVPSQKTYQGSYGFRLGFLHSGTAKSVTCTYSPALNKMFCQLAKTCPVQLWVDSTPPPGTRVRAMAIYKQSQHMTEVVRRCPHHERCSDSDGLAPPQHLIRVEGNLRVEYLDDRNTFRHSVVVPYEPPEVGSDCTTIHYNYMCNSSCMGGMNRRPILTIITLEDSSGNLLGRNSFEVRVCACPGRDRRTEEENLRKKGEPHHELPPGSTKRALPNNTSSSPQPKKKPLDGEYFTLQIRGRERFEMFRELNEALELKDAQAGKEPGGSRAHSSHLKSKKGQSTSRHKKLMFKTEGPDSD
Procedure, shortened: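 Cleaved-to-uncleaved substrate ratio (460 vs 530 nm) measured in HCT116 cells with an inducible beta-lactamase reporter linked to p53 activity. Compounds incubated 16 h at 37C before 2 h room-temperature CCF4-AM loading.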

[14] = target: Cellular tumor antigen p53 (Homo sapiens) (UniProt P04637); assay: TOX21_p53_BLA_p3_ratio: Tox21 HCT-116 p53 Agonism Beta-lactamase Assay, Ratio, Phase 3 (AID 2283596; active means hit-call score of the fitted dose curve at least 0.9, where 1 is the maximum)
Procedure, shortened: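 Cells were seeded at 4000/well, rested 5 h at 37C, then dosed with DMSO compound solutions (217-fold dilution) for 16 h. CCF4-AM substrate was loaded for 2 h at room temperature, and the 460/530 nm emission ratio was fitted for gain of signal versus DMSO.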

[15] = ATG_XTT_Cytotoxicity: Cytotoxicity Assessment in the Attagene TRANS-FACTORIAL HepG2 Assay (AID 2283584; active means hit-call score of the fitted dose curve at least 0.9, where 1 is the maximum)
Procedure, shortened: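 Transfect HepG2 with GAL4-UAS reporter units, dose compound, incubate 24 h, then measure viable cell number by XTT. Fit concentration response against DMSO baseline.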

[16] = TOX21_p53_BLA_p3_viability: Viability Assessment in the Tox21 HCT-116 p53 Agonism Beta-lactamase Assay, Phase 3 (AID 2283593; active means hit-call score of the fitted dose curve at least 0.9, where 1 is the maximum;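 further: cells exposed to compound for 16 h before reading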)
Procedure, shortened: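 HCT116 cells, 4000/well, dosed 5 h after plating by pin transfer (217-fold dilution from DMSO stock) and incubated 16 h at 37C, 5% CO2. Viability read as ATP luminescence with CellTiter-Glo after 30 min at room temperature.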

[17] = TOX21_p53_BLA_p4_viability: Viability Assessment in the Tox21 HCT-116 p53 Agonism Beta-lactamase Assay, Phase 4 (AID 2283597; active means hit-call score of the fitted dose curve at least 0.9, where 1 is the maximum;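 further: hits lower the luminescence signal meaning cytotoxicity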)
Procedure, shortened: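 Viability is taken as cellular ATP: after 16 h compound exposure of HCT116 cells and a 2 h room-temperature CCF4-AM substrate step, CellTiter-Glo reagent is added and luminescence is measured 30 min later.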

[18] = read-out: UDP glucuronosyltransferase (UGT1A6), UGT1A6 (gene 54578); assay: LTEA_HepaRG_UGT1A6: Life Technologies and Expression Analysis (LTEA) Assay for UDP glucuronosyltransferase (UGT1A6) using HepaRG (AID 2283539); conditions: mRNA level, 48 h; actives raise or lower the signal
Procedure, shortened: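 Endpoint is UGT1A6 transcript induction or loss in a human liver cell line, quantified by TaqMan qRT-PCR 48 h after dosing. Concentrations ran from 100 uM downward in half-log steps in 0.5% DMSO; activity was fitted in both directions versus vehicle.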

[19] = read-out: X-box binding protein 1 (XBP1), XBP1 (gene 7494); assay: LTEA_HepaRG_XBP1: Life Technologies and Expression Analysis (LTEA) Assay for X-box binding protein 1 (XBP1) using HepaRG (AID 2283540); conditions: mRNA level, 48 h; actives raise or lower the signal
Procedure, shortened: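 Human HepaRG monolayers receive test chemical for 48 h across an eight-point half-log series starting at 100 uM. XBP1 mRNA gain or loss is scored against DMSO by qRT-PCR.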

Measured: AC50

Sequence of Signal transducer and activator of transcription 3 (Homo sapiens) (P40763 whole entry, looked up): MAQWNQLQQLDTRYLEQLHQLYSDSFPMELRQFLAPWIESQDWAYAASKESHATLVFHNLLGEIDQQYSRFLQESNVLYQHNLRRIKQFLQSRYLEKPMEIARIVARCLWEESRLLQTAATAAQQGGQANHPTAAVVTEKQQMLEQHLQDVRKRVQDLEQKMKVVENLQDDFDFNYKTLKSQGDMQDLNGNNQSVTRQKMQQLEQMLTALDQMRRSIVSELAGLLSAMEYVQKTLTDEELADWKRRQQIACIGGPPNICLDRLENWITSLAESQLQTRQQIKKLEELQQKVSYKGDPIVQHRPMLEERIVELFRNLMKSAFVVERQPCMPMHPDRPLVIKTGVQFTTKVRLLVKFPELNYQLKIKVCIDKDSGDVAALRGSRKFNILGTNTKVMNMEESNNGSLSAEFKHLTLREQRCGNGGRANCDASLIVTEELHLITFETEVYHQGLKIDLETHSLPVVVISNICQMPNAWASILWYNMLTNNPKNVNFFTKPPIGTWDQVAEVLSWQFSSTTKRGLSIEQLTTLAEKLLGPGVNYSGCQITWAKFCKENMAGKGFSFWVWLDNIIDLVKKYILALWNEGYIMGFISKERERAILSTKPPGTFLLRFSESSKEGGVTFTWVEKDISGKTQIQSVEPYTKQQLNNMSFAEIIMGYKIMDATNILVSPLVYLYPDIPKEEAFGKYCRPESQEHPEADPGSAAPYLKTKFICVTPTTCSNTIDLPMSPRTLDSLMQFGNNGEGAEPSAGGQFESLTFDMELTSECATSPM

CCCCCCOCCO
active: [2] 9.92 µM
not listed: [15] | [16] | [17] | [18] | [19]
inactive: all other assays above

C[C@]12C=CC(=O)C=C1CC[C@@H]1[C@@H]2C(=O)C[C@@]2(C)[C@H]1CC[C@]2(O)C(=O)CO
active: [10] 50 µM
not listed: [14] | [18] | [19]
inactive: all other assays above

CCCCc1ccc2c(n1)[C@@H](c1ccc(OC)cc1C[C@H](C)C(=O)O)[C@H](C(=O)O)[C@H]2c1ccc2c(c1)OCO2
not listed: [10] | [14] | [15]
inactive: all other assays above

COC(=O)c1ccc(O)cc1
not listed: [18] | [19]
inactive: all other assays above

COc1cc(-c2nc(NC(=O)c3cc4cc(C)cc(C)c4n3CC(=O)O)sc2CCC2CCCCC2)c(OC)cc1Cl
active: [1] 13.4 µM | [2] 19.3 µM | [3] 6.78 µM | [4] 6.35 µM | [5] 60.3 µM | [6] 12.1 µM | TIMP1, TIMP1 (gene 7076) 4.26 µM | [7] 6.91 µM | [8] 6.89 µM | [9] 24.6 µM | [18] 7.34 µM | [19] 19.6 µM | [11] 9.05 µM | [12] 1.65 µM | [13] 2.2 µM | [16] 5.1 µM | [14] 7.74 µM | [17] 2.1 µM

Cc1cccc(C)c1O
not listed: [10] | [19]
inactive: all other assays above

CCCCCCCC=O
not listed: [10]
inactive: all other assays above
